Experimental findings from PubChem BioAssay are described below.

A short description of experiment [1]: Wnt pathway potentiators raising nuclear beta-catenin – imaging, WNT3A-conditioned medium, mouse C2C12, NPC library, primary screen (AID 1117326; in the data active = nuclear beta-catenin stimulation mostly above about 4.2%, no sharp cut-off; inactive = mostly below about 10%; also: reference of the scale not given here). As to conditions: stronger effect = higher value.
Experiment [2] in a line: stimulators of insulin release from INS-1E, primary screen, cell-based, 5 mM glucose, NPC library (AID 1117329;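 active = compound raises insulin release from rat beta cells at 5 mM glucose, no numeric limit stated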; also: reference of the scale not given here). As to conditions: rat INS-1E insulin secretion, at 10 µM, stronger effect = higher value.
A short description of experiment [3]: growth inhibition of GSK3B-pretreated HCT116 cells – cell-based, CellTiter-Glo, 0.2 to 20 µM (AID 1117336;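 active = compounds lowering colon cancer cell viability after pretreatment blocking the GSK3B kinase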). As to conditions: HCT116 viability after GSK3B inhibitor, at 20 µM, stronger effect = higher value.
The nature of experiment [4]: inhibition of endothelial tube formation, primary screen, imaging, VEGF stimulated, CD31 staining, tube area, NPC library (AID 1117340;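 active = compound that reduces growth-factor-driven endothelial tube area in a mixed cell culture, no cutoff stated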). As to conditions: VEGF-stimulated ADSC/ECFC co-culture, at 10 µM, stronger effect = higher value.
Experiment [5] in a line: GLP1 release stimulators, primary, NCI-H716, NPC library (AID 1117341;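 active = compound raises GLP1 secretion from the human gut endocrine cells, with no numeric limit stated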; also: reference of the scale not given here). As to conditions: NCI-H716 cells, at 10 µM, stronger effect = higher value.
A short description of experiment [6]: HCT116 colon cancer cell growth inhibition, primary screen, CellTiter-Glo luminescence, NPC library (AID 1117342;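 active = compounds that lower survival of HCT116 colon cancer cells in the luminescence readout, no numeric limit stated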). As to conditions: at 20 µM (top of the series).
A short description of experiment [7]: reduced SW480 viability measured with CellTiter-Glo, NPC library, primary (AID 1117343;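 active = compounds that lower viability of the colon cancer cells in the luminescence readout, with no numeric limit stated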). As to conditions: CellTiter-Glo luminescence; at 20 µM (top of the series) unless noted.
Experiment [8] is described as follows: NPC library primary testing for decreased DLD-1 cell viability via CellTiter-Glo (AID 1117346;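 active = compounds that lower survival of DLD-1 colon cancer cells in the luminescence readout, no cutoff given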). As to conditions: DLD-1 viability, CellTiter-Glo luminescence; at 20 µM (top of the series).
Experiment [9] in a line: viability loss in pontine glioma line – cell-based, JHH-DIPG-1, MIPE4.0, CellTiter-Glo, qHTS, dose response (AID 1347062; cut-off not given, nearly all actives have AC50 up to about 27 µM). As to conditions: JHH-DIPG-1 viability, CellTiter-Glo ATP luminescence.
Experiment [10] is described as follows: viability loss in pontine glioma line – cell-based, SU-DIPG-IV, MIPE4.0, CellTiter-Glo, qHTS, dose response (AID 1347063; cut-off not given, nearly all actives have AC50 up to about 30 µM;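 also: compound exposure lasted 48 hours before the viability readout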). As to conditions: CellTiter-Glo ATP luminescence.
The nature of experiment [11]: growth inhibition of DIPG cells – cell-based, MIPE4.0 library, CellTiter-Glo luminescence, qHTS (AID 1347066; cut-off not given, nearly all actives have AC50 up to about 30 µM;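 also: cells exposed to compound for 48 hours before readout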). As to conditions: SU-DIPG-VI viability, CellTiter-Glo ATP luminescence.
Experiment [12] in a line: growth inhibition of DIPG cells – cell-based, MIPE5.0 library, qHTS (AID 1347068; cut-off not given, nearly all actives have IC50 up to about 30 µM). As to conditions: SU-DIPG-XXV viability.
Experiment [13] is described as follows: viability loss with induced miR-34 in A549 – imaging, A549 dox-inducible miR-34, nuclei and caspase counts, primary screen (AID 1347080;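 active = compounds whose cell count with miR-34 switched on is under 0.7 times the count with it off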). As to conditions: A549 miR-34 inducible, Hoechst nuclei count, 48 h.
Experiment [14] is described as follows: MELAS cybrid and Rieske KO viability enhancers – cell-based, MELAS cybrids, Rieske KO mouse fibroblasts, CellTiter-Glo, primary screen (AID 1508586;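 active = mean z-score across replicates of 1.96 or higher in either the MELAS or the Rieske mutant cell line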;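 also: z relative to plate mean and SD of compound and empty wells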). As to conditions: low glucose.
A short description of experiment [15]: viability loss in pontine glioma line – cell-based, SU-DIPG-XXV, MIPE5.0, CellTiter-Glo, qHTS, dose response (AID 1347065).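 Also: cells exposed to compound for 48 hours before ATP readout.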 As to conditions: CellTiter-Glo ATP luminescence.
Experiment [16] in a line: JHH-DIPG-1 glioma cell viability, MIPE5.0 library, CellTiter-Glo luminescence, qHTS (AID 1347067).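 Also: cells exposed to compound for 48 hours before readout.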 As to conditions: JHH-DIPG-1 glioma viability, CellTiter-Glo ATP luminescence.
A short description of experiment [17]: blockers of cellular phospholipid synthesis – cell-based, LOPAC library, screen 4, primary screen (AID 1347384; call rule not given here). As to conditions: animal cells, phospholipid biosynthesis inhibition screen; at 10 µM.
The nature of experiment [18]: galactose survival enhancers in mitochondrial complex I cybrids – cell-based, galactose medium, ATP luminescence, primary screen (AID 1645843;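 active = z-score of at least 1.8 in each of two replicates, scored against plate mean and spread of sample wells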;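 also: positive z means more ATP and so rescue of galactose-driven cybrid death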). As to conditions: complex I mutant cybrid cells, 72 h, stronger effect = higher value.
The mark [19] stands for this setting: stronger effect = lower value, cell number ratio, induced over uninduced.
Where [20] appears, read: measured here: relative caspase fold change +Dox/-Dox.
Setting [21] is: measured here: total cells with miR-34 induction, stronger effect = lower value.
[22] abbreviates: measured here: total cells without miR-34 induction.
The mark [23] stands for this setting: MELAS cybrid survival, CellTiter-Glo 48 h, stronger effect = higher value.
Where [24] appears, read: Rieske KO mouse fibroblast survival, CellTiter-Glo 72 h.

Where “and” joins values, the source holds several entries; their conditions need not be identical. Equal values may be shown once. Results filed as inconclusive are left out. Calls of active or inactive are those of the source. Unless noted, the limit is not given here; nearly all actives have AC50 up to about 26 µM.

Take `COc1ccc(-c2ccc3cc(C(=O)O)ccc3c2)cc1C12CC3CC(CC(C3)C1)C2`: the nuclear beta-catenin stimulation in [1] (at 10 µM) was 21.9% (inactive); in experiment [1] (stimulation, at 2 µM), 32.2%. For the same compound, the insulin secretion stimulation in [2] is 0.9% (inactive). For the same compound, the viability decrease in experiment [3] is 118% (active). Moreover, in [4], the tube area decrease is 99.5% (active). Moreover, the GLP1 secretion stimulation in experiment [5] is -2.3% (inactive). Moreover, the inhibition of viability in [6] was 123% (active). Moreover, the viability decrease (inhibition) in [7] is 159% (active); in experiment [8], 102% (active). The compound was called inactive in experiment [9], in experiment [10], in [11] and in experiment [12]. In addition, the fold change was 1.08 (inactive) and 1.16 (inactive) in experiment [13] (setting [19]); 0.775 and 0.908 in [13] (setting [20]). The cell count is 1330 and 1240 in experiment [13] (setting [21]); 1230 and 1070 in [13] (setting [22]). Also, the z-score in experiment [14] (setting [23]) was -0.222 (inactive) and -1.26 (inactive); in [14] (setting [24]), 0.947 and 0.282.

In the case of `N#Cc1c(N(CC(=O)O)CC(=O)O)sc(C(=O)O)c1CC(=O)O`, the nuclear beta-catenin stimulation in [1] (at 10 µM) is -1.5% (inactive); in [1] (stimulation, at 2 µM), -0.9%. Also, the insulin secretion stimulation in experiment [2] was 4.8% (inactive). The viability decrease in experiment [3] was -2.4% (inactive). Also, the tube area decrease in experiment [4] was 0% (inactive). In addition, the GLP1 secretion stimulation in experiment [5] was -1.7% (inactive). For the same compound, the inhibition of viability in [6] was -4% (inactive). For the same compound, the results for the viability decrease (inhibition) in experiment [7] and in experiment [8] were -7.1% (inactive) and -13.8% (inactive), respectively. In addition, the result in experiment [15], in experiment [11], in experiment [16] and in [12] was inactive.

For the compound `CN(C)C(=O)COC(=O)Cc1ccc(OC(=O)c2ccc(N=C(N)N)cc2)cc1`, the nuclear beta-catenin stimulation in experiment [1] (at 10 µM) was 1.4% (inactive); in [1] (stimulation, at 2 µM), 0.4%. Also, in experiment [2], the insulin secretion stimulation is -0.35% (inactive). In addition, in experiment [3], the viability decrease was 16.9% (inactive). Besides, the tube area decrease in experiment [4] was -11.6% (inactive). The GLP1 secretion stimulation in experiment [5] is -0.7% (inactive). Moreover, the inhibition of viability in experiment [6] is 13.5% (inactive). The values for the viability decrease (inhibition) in [7] and in [8] were -4.4% (inactive) and 4.3% (inactive), respectively. The compound was called inactive in [9], in [15], in experiment [16] and in experiment [12]. The fold change in experiment [13] (setting [19]) was 0.981 (inactive); in [13] (setting [20]), 0.433. The cell count in [13] (setting [21]) stood at 8560; in experiment [13] (setting [22]) it was 8730. The z-score in experiment [14] (setting [23]) is -0.283 (inactive); in [14] (setting [24]), 0.0145.

For the compound `O=[N+]([O-])c1cncn1CCN1CCOCC1`, the nuclear beta-catenin stimulation in [1] (at 10 µM) was -1.1% (inactive); in [1] (stimulation, at 2 µM), 0.4%. Further, the insulin secretion stimulation in [2] is 0.4% (inactive). The viability decrease in experiment [3] is -4.6% (inactive). Moreover, in [4], the tube area decrease was 13.6% (inactive). The GLP1 secretion stimulation in experiment [5] is -1.3% (inactive). Further, the inhibition of viability in experiment [6] is -5% (inactive). Besides, the viability decrease (inhibition) in [7] is -2.7% (inactive); in experiment [8] it was -11.2% (inactive). Moreover, the result in [15], in experiment [16] and in experiment [12] was inactive.

In the case of `c1cnc2cc3c(cc2n1)C1CNCC3C1`, the nuclear beta-catenin stimulation in experiment [1] (at 10 µM) was -1.2% (inactive); in [1] (stimulation, at 2 µM), -0.4%. For the same compound, the insulin secretion stimulation in experiment [2] is 0.7% (inactive). Also, in experiment [3], the viability decrease is -3.9% (inactive). Further, in [4], the tube area decrease is 23.1% (inactive). Also, the GLP1 secretion stimulation in experiment [5] is -4% (inactive). Also, the inhibition of viability in [6] was -2.57% (inactive). Further, the viability decrease (inhibition) in experiment [7] is 9.4% (inactive); in [8], -12.7% (inactive). In addition, the compound was called inactive in experiment [10], in experiment [15], in [11], in experiment [12] and in experiment [17]. The fold change is 1.05 (inactive) in experiment [13] (setting [19]) and 1.76 in [13] (setting [20]). Further, the cell count in [13] (setting [21]) stood at 11200; in experiment [13] (setting [22]) it was 10600. In addition, the z-score in experiment [18] was 0.205 (inactive).
